The record followed here is ChEMBL document CHEMBL4513216, “Probing the Open Global Health Chemical Diversity Library for Multistage-Active Starting Points for Next-Generation Antimalarials” (ACS Infect Dis, 2020).

Hit rate of the full screen: of about 65,000 compounds, about 2,100 (3.2%) showed an effect of 50% or more. The median lay at about -52%. Shown is part of a subset that was picked to be rich in strong results.

In this experiment the test system is Plasmodium falciparum. In words: Screen against P. falciparum Asexual Blood Stage (ABS), at 5uM. It is filed as functional, Dd2. Conditions: tested at 5 uM.
`c1cncc(OC[C@@]23CCO[C@@H]2CCN(Cc2cccs2)C3)c1`: the INHIBITION is given as -5.17%.

Turning to `O=C1N(c2cncnc2)CCC12CCCN(Cc1ccccn1)C2` (configuration not stated), the INHIBITION was -36.2%. Regarding `NCC1Cc2cc(-c3nccc(N4CCC(O)CC4)n3)cc(Cl)c2O1` (configuration not stated), the INHIBITION was determined as 80.6%.

Take `NCC1Cc2cc(-c3nccc(N4CCC(O)CC4)n3)cc(F)c2O1` (configuration not stated): the INHIBITION was found to be 83.1%.

On to `O=C(NC[C@H]1C[C@@H]2CCN1C[C@@H]2CN1CCCC1)c1ccco1`, for which the INHIBITION is -62.4%. As for `CN1CCN(S(C)(=O)=O)Cc2cccnc21`, the INHIBITION is listed as -87.7%. Regarding `CNC(=O)[C@@]12CCO[C@@H]1CCN(Cc1c(C)noc1C)C2`, the INHIBITION is given as -74.2%. As for `CN1CCN(Cc2ccc(F)cc2)Cc2cccnc21`, the figure is -5.74%; as for `Cc1ccc2c(n1)N(C)CCN(Cc1cnn(C)c1)C2`, -35.9%.

`CN1CCCCC1c1ccc(-n2ccnc2)nc1` (configuration not stated): the INHIBITION was -5.64%. As for `CN1CCCCC1c1ncc2c(n1)CCN(CCCc1ccccc1)C2` (configuration not stated), the figure is 89.2%; as for `CN1CCCCC1c1ncc2c(n1)CCN(Cc1ccc(F)cc1)C2` (configuration not stated), 86.4%.

Take `c1cc(NC2CC3(CCN(Cc4cc[nH]n4)C3)C2)ncn1` (configuration not stated): the INHIBITION is -152%. As for `CN(Cc1cc(Cl)cc2cccnc12)CC1CCN(CCO)CC1`, the INHIBITION is 88.7%. As for `CCc1cnc(N2CC3(CCN(Cc4ccsc4)C3)C2)nc1`, the figure is -19.4%. As for `Clc1cc(Cl)cc(CN2CCC(NCc3ncc[nH]3)CC2)c1`, the figure is 84.7%. As for `COCC1CC2(CCN(CC3CC3)CC2)CN1Cc1ccccn1` (configuration not stated), the figure is 42.4%. `CN(C)CCN(C)C(=O)Cc1ccc2c(c1)OCCO2`: the INHIBITION was determined as -12.9%. As for `COc1cc2nc(NCc3ccc(C)nc3)nc(N)c2cc1OC`, the figure is 90.6%; as for `O=C(COc1cccc(F)c1)N1C[C@@H](O)[C@H](N2CCOCC2)C1`, -17.5%; as for `O=C(Nc1ccccc1)C1=NOC2(CCCNC2)C1` (configuration not stated), -22.7%. As for `Cc1cnc(N2CCOC3(CCCN(C)C3)C2)nc1` (configuration not stated), the figure is 14.9%; as for `c1ccc(CN2CCCC3(CCN(Cc4cccs4)C3)C2)nc1` (configuration not stated), 73.8%. As for `c1ccc(CN2C[C@@H]3COC[C@]3(COCC3CCOCC3)C2)nc1`, the figure is -61.3%; as for `c1cncc(OC[C@@]23CCC[C@@H]2CN(CC2CCOCC2)C3)c1`, 39%.

Turning to `c1ccc(NC[C@@H]2CCC[C@@H]3CN(Cc4cccnc4)C[C@@H]32)nc1`, the INHIBITION was 75%. For the compound `c1cncc(-c2ccc3c(c2)CCC32CCNCC2)c1`, the INHIBITION worked out at 86.9%. As for `CCCN1C(=O)CC2(CCCNC2)C1=O` (configuration not stated), the figure is -90.5%; as for `CN(c1ncccc1C#N)C1CCN(CCc2ccccn2)CC1`, 20.6%. As for `c1ccc(CN2C[C@H]3CCC[C@@]3(COCC3CC3)C2)nc1`, the figure is -64.4%; as for `Cc1cnn(CC2CCCN2Cc2cn3ccsc3n2)c1` (configuration not stated), 81.3%. Turning to `Clc1ccc(C2(CNC3=NCCN3)CC2)cc1`, the INHIBITION is reported as 83.2%.

As for `Cc1cc(Cc2ccccc2)cc(C2CCCNC2)n1` (configuration not stated), the INHIBITION is on record as 76.1%. On to `COC(=O)N1C[C@@H]2CC[C@H]1CN(Cc1ccncc1)C2`, for which the INHIBITION was -81.6%.

For `CC(C)[C@H](CO)Nc1nccc(-c2c[nH]nc2-c2ccncc2)n1`, the INHIBITION is reported as 83.9%. As to `c1cc(COC[C@]23COC[C@H]2CN(Cc2ccsc2)C3)ccn1`, the INHIBITION came out at 41.6%. As for `Cn1cc(CN2CCC[C@]3(C[C@H](Oc4ccccn4)CO3)C2)cn1`, the figure is -23.8%; as for `Cc1nc(CN2CCCCC2Cn2cccn2)nc2ccccc12` (configuration not stated), 70.4%; as for `CCC1CCCCN1Cc1ncc(C(C)(C)C)o1` (configuration not stated), 71.2%.

For `Cc1cccc(CN2C(=O)C[C@H]3[C@@H]2CCN3Cc2ccco2)n1`, the INHIBITION was 13.4%. On to `CCC12CN3CC(CC)(CN(C1)C3c1[nH]c(=O)[nH]c(=O)c1C)C2=O` (configuration not stated), for which the INHIBITION is recorded as -87.1%. For the compound `COCCN1CCC2(C1)CN(c1ncc(F)cn1)C2`, the INHIBITION is recorded as -81.1%. For `Cc1nc(N2C[C@H]3CNC[C@H]3C2)c2sccc2n1`, the INHIBITION was -54.7%. As for `CC(C)NC(=O)[C@H]1CN(Cc2ccccc2)C[C@@H]1C(=O)c1ccccc1`, the figure is -90.6%; as for `COc1ccc(-c2n[nH]cc2C2SCC(=O)Nc3[nH]ncc32)cc1` (configuration not stated), -21.3%; as for `CCN1CCN(S(=O)(=O)c2cc(Cl)c(Cl)cc2C)CC1`, 70.9%. As for `O=C1[C@H]2CN(Cc3ccco3)C[C@H]2CN1c1cncnc1`, the figure is -54.3%; as for `CC(C)=CCN1CCC2(CC1)CC(=O)N(Cc1cc(F)cc(F)c1)C2`, 75%.

For the compound `CCn1c(C)nnc1CN(C)C1CCN(CCOc2ccccc2)C1` (configuration not stated), the INHIBITION is on record as -23.4%. In the case of `CN(C)C(=O)CN1CCCC2(CCN(c3ccc(C#N)cn3)C2)C1` (configuration not stated), the INHIBITION was -51.1%.

`OC1(CN2CCC(Oc3cccc(C(F)(F)F)c3)CC2)CCNC1` (configuration not stated): the INHIBITION is on record as 90.3%. As for `CN1CCC2(CC1)C(=O)N(c1cccnc1)c1ccc(F)cc12`, the figure is 59.5%.
